The results in this text go back to PubChem BioAssay AID588726 (The Scripps Research Institute Molecular Screening Center, 2011).

Hit rate of the full screen: of about 360,000 compounds, about 8,200 (2.3%) were called active. Rule as the data show it: active = inhibition above about 27%; inactive = the rest. Only a selection was taken, and actives are over-represented in it overall.

In this assay the target is Fructose-bisphosphate aldolase (Mycobacterium tuberculosis (strain ATCC 25618 / H37Rv)) (UniProt P9WQA3). In words: Mtb FBA enzyme inhibitors, primary screen, biochemical, fluorescence, strain H37Rv (AID 588726).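 Also: 0% = vehicle and 100% = reference inhibitor.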 To be noted: purified M. tuberculosis FBA, fluorescence read-out, at 1 µM, active compounds read high.
Fructose-bisphosphate aldolase (Mycobacterium tuberculosis (strain ATCC 25618 / H37Rv)), sequence (P9WQA3 whole entry, looked up): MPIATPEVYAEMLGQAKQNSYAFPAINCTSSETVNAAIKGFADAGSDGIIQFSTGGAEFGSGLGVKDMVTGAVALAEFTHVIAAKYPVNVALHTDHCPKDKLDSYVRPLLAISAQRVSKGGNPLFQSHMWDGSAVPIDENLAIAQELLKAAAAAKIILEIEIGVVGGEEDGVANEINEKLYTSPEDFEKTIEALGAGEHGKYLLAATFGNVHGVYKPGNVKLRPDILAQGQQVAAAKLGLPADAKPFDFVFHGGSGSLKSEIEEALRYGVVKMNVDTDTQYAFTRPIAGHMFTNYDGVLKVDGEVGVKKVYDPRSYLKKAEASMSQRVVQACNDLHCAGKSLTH
In the case of `CN(C)CCCO/N=C(\c1ccccc1)c1ccncc1`, the inhibition is -1.04% (inactive).

For the compound `COc1nc(N=C(N)N)nc2c(C)cccc12`, the inhibition was 32.9% (active).

As to `CN(CCNC(=O)c1cc2c(-c3ccccc3F)nn(C)c2s1)C1CCCCC1`, the inhibition is 73.3% (active).

Take `COc1ccccc1N(CC(=O)N/N=C(\C)c1ccccc1O)S(=O)(=O)c1ccc(C)cc1`: the inhibition is 2.36% (inactive).

In the case of `COc1ccccc1CNC(=O)C1CCN(c2nc3ccccc3o2)CC1`, the inhibition is 0.23% (inactive).

`COC(=O)c1onc(-c2c(OC)cc(OC)cc2OC)c1C(=O)OC`: the inhibition is -3.51% (inactive).

As for `Cc1cccn2c(=O)c3cc(C(=O)NCC4CCCO4)c(=N)n(Cc4ccc(F)cc4)c3nc12` (stereo unspecified), the inhibition was 186% (active).

Regarding `Cc1ccccc1NC(=O)CCNS(=O)(=O)c1ccc2[nH]c(=O)oc2c1`, the inhibition is -4.94% (inactive).

For the compound `Cc1ccc(-n2cc(CN(C)Cc3nccn3C)c(-c3cccc(C)c3)n2)cc1`, the inhibition is -2.31% (inactive).

As to `COC(=O)c1ccc(NC(=O)CSc2nncn2-c2cccnc2)cc1`, the inhibition was 0.47% (inactive).

On to `Nn1c(SCC(=O)NC2CCCC2)nnc1-c1ccccc1F`, for which the inhibition was -0.66% (inactive).

Take `O=c1ccc(-c2ccc(S(=O)(=O)Nc3ccccc3)o2)n[nH]1`: the inhibition is 2.01% (inactive).

Turning to `O=C(NCCO)c1cccc(-c2cccc3nccn23)c1`, the inhibition was 10.8% (inactive).

In the case of `CCCn1nc(NS(=O)(=O)c2ccc(F)cc2)c2cc3ccccc3nc21`, the inhibition is 1.96% (inactive).

Turning to `CCCCNc1c(-c2cccc(Sc3ccc(OC)cc3)c2)nc2ccccn12`, the inhibition is 40.1% (active).

In the case of `Cc1nc2nc(SCC(=O)Nc3cccc(F)c3)[nH]c2cc1Br`, the inhibition was -2.16% (inactive).

With `O=C(O)c1n[nH]nc1-c1ccccc1`, the inhibition is 113% (active).

For `O=C(CSc1ncn[nH]1)Nc1nc2c(F)c(F)c(F)cc2s1`, the inhibition is 0.81% (inactive).

Turning to `O=C(O)C1CCC(CNS(=O)(=O)c2ccc(Br)cc2)CC1` (stereo unspecified), the inhibition is 0.74% (inactive).

Regarding `CCc1nc2c(OCC(=O)C(C)(C)C)cccn2c1N(C)C(=O)c1ccccc1F`, the inhibition was -0.18% (inactive).

For the compound `COc1ccc(C)cc1NC(=O)CSc1nnc2ccc(-c3ccccn3)nn12`, the inhibition is 5.79% (inactive).

As to `CC(C)N(C(=O)CSc1nc(COc2ccccc2)nc2ccccc12)C(C)C`, the inhibition was -0.47% (inactive).

As to `CCCn1nc2cc(C(=O)NCc3ccccc3)ccc2c1OCC`, the inhibition is 57.5% (active).

Regarding `CCOC(=O)C1CCN(Cc2c(C(=O)N3CCOCC3)nc3c(C)cccn23)CC1`, the inhibition is 8.49% (inactive).

In the case of `O=C(Cc1cccs1)NCc1cccc(C(F)(F)F)c1`, the inhibition was 2.86% (inactive).

Regarding `COC(=O)c1ccccc1NC(=O)C1CC(=O)N(c2ccc(OC)cc2)C1` (stereo unspecified), the inhibition was 2.12% (inactive).

`NNc1cccc(C=Cc2ccccc2)cc1=O`: the inhibition was 21.6% (inactive).

Regarding `NS(=O)(=O)c1ccc(CCNC(=O)CNC(=O)Cc2ccccc2)cc1`, the inhibition is 4.09% (inactive).

As to `CCOc1ccc(C2=CC(c3ccccc3)n3ncnc3N2)cc1` (stereo unspecified), the inhibition is 48.9% (active).

For the compound `Cc1ccc(S(=O)(=O)c2cc3c(=O)n4cccc(C)c4nc3n(CCc3ccccc3)c2=N)cc1C`, the inhibition is -2.09% (inactive).

For the compound `O=C(c1c(F)cccc1Cl)N1CCN(c2ccccn2)CC1`, the inhibition is 116% (active).

For the compound `CCn1ncc(C2=NOC(C(=O)N3CCN(c4ccccc4)CC3)C2)c1C` (stereo unspecified), the inhibition is 0.67% (inactive).

Regarding `Cc1ccc(-c2cnc(C(O)c3cccc(C)c3C)[nH]2)cc1` (stereo unspecified), the inhibition is -6.24% (inactive).

In the case of `O=C(CSc1nc2c(cnn2-c2ccc(F)cc2)c(=O)[nH]1)N1CCCCCC1`, the inhibition was 2.6% (inactive).

On to `COc1cc2c(cc1OC)CC1(CCCCC1)N=C2`, for which the inhibition was 45% (active).

Regarding `CCc1cccc2c(C=C(C#N)C#N)cn(CC(=O)N3CCCCC3)c12`, the inhibition is -1.66% (inactive).

Take `CN(Cc1ccc(C(F)(F)F)cc1)C(=O)[C@H]1O[C@@H](n2cnc3c(N)ncnc32)[C@H](O)[C@@H]1O`: the inhibition was -0.98% (inactive).

For `CC(NC(=O)COc1ccccc1)C(=O)NC1=NCCS1` (stereo unspecified), the inhibition is 2.42% (inactive).

Regarding `O=S(=O)(c1ccccc1)c1nc(-c2ccccc2)oc1NCCCN1CCOCC1`, the inhibition is -3.13% (inactive).

Take `COc1cc(/C=C/C2=CC(C)(C)NC(=S)N2)cc(OC)c1OC`: the inhibition was -5.13% (inactive).

As for `Cc1ccc(-c2nc(C#N)c(NCCCn3ccnc3)o2)cc1`, the inhibition is 71.6% (active).

As for `O=C(CN(C(=O)c1csnn1)c1cccc(Cl)c1)NC1CCCC1`, the inhibition was 2.14% (inactive).

As to `Cc1cc(NC(=O)/C=C/C(=O)N(CC(=O)NC2CCCC2)c2ccc(F)cc2)no1`, the inhibition is -1.71% (inactive).

Regarding `CCCCC1N2CC3([N+](=O)[O-])CN1CC([N+](=O)[O-])(C2)C3(C)C` (stereo unspecified), the inhibition is 2.82% (inactive).

In the case of `Cc1ccc(Cc2c(-c3ccccc3)nc3ccc(Cl)cn23)cc1`, the inhibition is -2.09% (inactive).

Turning to `CN(C)/C(CN1CCCCC1)=C1\N=C(c2ccccc2)OC1=O`, the inhibition was -2.21% (inactive).

On to `CC(=O)Oc1ccc(C(C)=O)c2c1OCCO2`, for which the inhibition was 5.05% (inactive).

With `CCSc1nc2sc3c(c2c(=O)n1-c1ccc(C)cc1)CCN(C)C3`, the inhibition is 0.45% (inactive).

On to `COc1cccc2cc(C(=O)N3CCN(C(=O)c4ccccc4)CC3)c(=O)oc12`, for which the inhibition is -2.27% (inactive).

`Cc1ccccc1C1CC(c2cccs2)=NN1S(C)(=O)=O` (stereo unspecified): the inhibition was -0.14% (inactive).

In the case of `Cc1ccccc1CN1CCNC(=O)C1CC(=O)NCCC1=CCCCC1` (stereo unspecified), the inhibition was 2.98% (inactive).

As for `Cc1ccc(S(=O)(=O)N2CCC(C)CC2)cc1C(=O)NCc1ccccn1`, the inhibition is 2.4% (inactive).

With `CC(C)C(c1nnnn1C(C)(C)C)N1CCN(Cc2cccnc2)CC1` (stereo unspecified), the inhibition is 0.62% (inactive).

For `COc1ccccc1-n1c(C)nc2cc(C(=O)NCc3ccc4c(c3)OCO4)ccc21`, the inhibition is 0.13% (inactive).

For the compound `O=S(=O)(c1ccc(Br)cc1)n1ccc2ccccc21`, the inhibition was -4.37% (inactive).

As for `O=C(COC(=O)c1ccc2ncsc2c1)Nc1ccc(Cl)cc1`, the inhibition was 0.06% (inactive).

Regarding `C=CCSc1nnc2c(n1)-c1cccc3cccc-2c13`, the inhibition is -1.23% (inactive).

With `COc1ccc(C(CNC(=O)CSc2ccccc2)N2CCOCC2)cc1` (stereo unspecified), the inhibition was 2.08% (inactive).

Consider `COc1cccc2[nH]c(C(=O)NCCc3ccccc3)cc12`, for which the inhibition is 33.2% (active).

For `O=C(CN1C(=O)c2cccc3cccc1c23)Nc1ccccc1`, the inhibition is 1.33% (inactive).

As to `CCCN(CC(=O)Nc1ccccc1C)C(=O)c1ccc(OCC(=O)N2CCOCC2)c(OCC)c1`, the inhibition is -1.46% (inactive).
